# Shown are actives, neighbours in structure and some others; about 12% of the full set was active somewhere.
# HP1b binding inh – inhibitors of HP1-beta chromodomain binding to methylated histone tails; P83916; AlphaScreen HP1-beta / biotin-H3K9me3 peptide binding; Potency, µM (titrated, usually from 114 µM), inactives show top-dose activity change, negative = inhibition, actives largely listed as inhibitors; actives 0.56% (n = 390,000); further: nearly all actives have a fitted effect of over 70% in size
# Target sequence (P83916 whole entry, looked up): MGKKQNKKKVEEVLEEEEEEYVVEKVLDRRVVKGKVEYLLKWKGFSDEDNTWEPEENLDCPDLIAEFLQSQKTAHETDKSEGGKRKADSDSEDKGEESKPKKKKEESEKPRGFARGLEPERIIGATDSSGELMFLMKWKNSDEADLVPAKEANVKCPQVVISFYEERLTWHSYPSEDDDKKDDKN
#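 AlphaScreen: HP1-beta (50 nM) preformed 30 min with biotin-H3(1-18)K9me3 peptide (50 nM) in PBS pH 7.4, 0.01% Tween-20. Compound added for 30 min at RT, then streptavidin donor/nickel chelate acceptor beads (10 ug/mL) for 30 min.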
# G9a inh – blocks human histone lysine methyltransferase G9a; Q96KQ7; G9a H3K9 monomethylation, AlphaScreen, 2 h; Potency, µM (series often up to 102 µM), for the others: top-dose activity, negative = inhibition, actives largely listed as inhibitors; actives 8.8% (n = 350,000); AID 504332; further: on the % scale 0 is the no-effect control and ±100 the full control effect; nearly all actives have a fitted effect of over 75% in size
# Target sequence (Q96KQ7 913-1193 limits assumed): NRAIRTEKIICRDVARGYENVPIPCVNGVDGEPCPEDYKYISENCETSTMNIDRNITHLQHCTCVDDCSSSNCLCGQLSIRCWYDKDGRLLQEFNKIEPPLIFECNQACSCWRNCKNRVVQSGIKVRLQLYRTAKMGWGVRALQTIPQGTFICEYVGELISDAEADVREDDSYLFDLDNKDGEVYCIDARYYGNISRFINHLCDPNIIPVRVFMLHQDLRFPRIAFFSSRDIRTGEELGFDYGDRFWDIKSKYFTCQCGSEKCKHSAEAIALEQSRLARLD
#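 G9a (20 nM) preincubated 15 min RT with compounds, then 500 nM biotinylated H3K9 peptide and 20 uM SAM added; 2 h RT reaction. Monomethyl-H3K9 product detected by AlphaScreen with anti-H3K9me1 antibody, streptavidin donor and anti-rabbit IgG acceptor beads.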
# JMJD2A Tudor inh – blocks the human JMJD2A Tudor domain. O75164. Potency, µM (top dose mostly 114 µM), for the others: top-dose activity change, negative = inhibition, hits mostly inhibitors. AlphaScreen JMJD2A-Tudor / H3K4me3 peptide binding. actives 4.4% (n = 390,000); further: on the % scale 0 is the no-effect control and ±100 the full control effect; nearly all actives have a fitted effect of over 50% in size
# BAZ2B block – inhibitors of human BAZ2B bromodomain. AlphaScreen BAZ2B-H3K14Ac peptide displacement. Potency, µM (titrated, usually from 114 µM), inactives show top-dose activity change, negative = inhibition, hits mostly inhibitors. actives 4.4% (n = 360,000); further: on the % scale 0 is the no-effect control and ±100 the full control effect; nearly all actives have a fitted effect of over 60% in size
#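 AlphaScreen luminescence quantifies BAZ2B engagement of H3K14Ac peptide; the protein and biotinylated peptide are both at 50 nM final, buffer PBS pH 7.4 with 0.01% Tween-20, all steps at room temperature.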
# Sfp inh – blocks B. subtilis Sfp PPTase activity. Q9F4F7. Biochemical Sfp PPTase activity, qHTS. Potency, µM, for inactives: largest response in the series, negative = inhibition, actives largely listed as inhibitors. actives 3.5% (n = 310,000). AID 1490;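 further: the enzyme is Sfp with the accession as filed and its product quenches rhodamine fluorescence; 0% = enzyme reaction without inhibitor and -100% = no enzyme wells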
#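 Fluorescence-quenching assay: 15 nM Sfp-PPTase preincubated 15 min at room temperature with compound, then 5 uM rhodamine-CoA and 12.5 uM BHQ-2-labelled YbbR peptide added. Fluorescence (ex 525/em 598 nm) read at start and after 30 min; difference gives rate.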
# Active calls of the source: *; ? = inconclusive; · = not tested or not shown; ! = not confirmed by another sample; [ ] = remark or other dose. The call rests on the fitted dose curve; in most records, active means well fitted curve in the direction sought with a large enough effect; inconclusive means small, poorly fitted or top-dose-only effect, or another doubt; inactive means no such curve, though single readings can be large; an effect the other way counts as inactive or inconclusive. Potency means the concentration at half of the fitted maximal effect.
SMILES,HP1b binding inh,G9a inh,JMJD2A Tudor inh,BAZ2B block,Sfp inh
Cc1nn(-c2ccccc2)c(C)c1/C=C/C(=O)OCC(=O)Nc1ncc(Cl)cc1Cl,-11%,?,?,-42%,-10%
CCC(C)[C@H](NC(=O)NCCCOC(C)C)C(=O)OC (some centres not stated),49%,17%,-5%,-11%,16%
CCC(=O)Nc1nc2ccc(NC(=O)COc3ccccc3)cc2s1,36%,79µM*,-1%,-17%,1%
CC(C)c1nc(C(=O)N2CCc3c([nH]c4ccccc34)C2c2ccccn2)cs1 (configuration not stated),-18%,·,56µM*,22µM*,-13%
COc1ccc(S(=O)(=O)Oc2ccc(C(=S)N3CCOCC3)cc2OC)cc1,20%,·,-22%,-4%,2%
N=C1S/C(=C\c2ccc(-c3cccc(Cl)c3)o2)C(=O)N1c1nccs1,-15%,3.5µM*,?,-31%,35µM*
CC/C=C\C/C=C\C/C=C\CCCCCCCC(=O)O,11%,18µM*!,-27%,-5%,79µM*!
Cc1ccc(NC(=O)CN(C)C(=O)C2CCC2)cc1,24%,·,0%,·,·
CCOC(=O)c1ccc(-n2c(CN3CCC(C(N)=O)CC3)nc3ccc([N+](=O)[O-])cc3c2=O)cc1,15%,?,-28%,·,22µM*
C=CCn1c(C)csc1=Nc1ccc(C(C)=O)cc1,-3%,?,-5%[11.4 µM],45µM*,-10%
CSCC[C@H](NC(=O)c1cccc(S(=O)(=O)N2CCCCC2)c1)c1nc2ccccc2[nH]1,-2%[57 µM],·,-17%,·,·
CCCOC(=O)C1=C(C)N(C)C(=O)NC1c1cc2c(cc1[N+](=O)[O-])OCO2 (configuration not stated),-1%,10µM*,?,?,14µM*
O=S(=O)(O)CC(S)CS (configuration not stated),·,-34%[2.33 µM],·,·,2.8µM*
CC(=O)Nc1ccc2c(COC(=O)[C@@H](NS(=O)(=O)c3ccc(C)cc3)C(C)C)cc(=O)oc2c1,5%,·,-5%,·,·
CC(=O)N(/N=C/c1ccc(C)cc1)c1nc(CCl)cs1,22%,18µM*,-6%,4%,10%
Cc1ccc(S(=O)(=O)N2CCN(CC(=O)N/N=C/c3ccccc3OCC(=O)O)CC2)cc1,14%,·,40µM*,-14%,17%
Cc1cc(C)nc(Nc2ncc(O)n2-c2ccccc2)n1,15%,107%[59 µM],56µM*,-37%,?
Cc1ccc(OC(C)C(=O)Nc2ccccc2C(=O)N2CCN(C)CC2)cc1 (configuration not stated),2%,40µM*,-4%,-22%,12%
CCOC(=O)Cn1c(=O)n(-c2ccccc2OC)c2nc(-c3ccc(C(C)C)cc3)nc(C(N)=O)c21,19%[57 µM],3%[59 µM],-18%,-39%,·
CCOc1ccc(NC(=O)Cn2cc(S(=O)(=O)NC)c(S(=O)(=O)NC)c2)cc1,0%,-23%[59 µM],-17%,-17%,·
O=C(N/N=C/c1ccccc1O)c1cccc2ccccc12,37%,·,-10%,6%,27%
O=C(O)c1cc(=O)c2c(Cl)cc(Cl)cc2[nH]1,4%,16%[12.7 µM],50µM*,·,?
CCCc1cc(-c2n[nH]c(=S)n2C(C)c2ccccc2)cs1 (configuration not stated),-4%,?,-31%,-36%,14%
Cc1ccc(C(=O)NCC(c2cccnc2)N2CCc3ccccc32)cc1C (configuration not stated),-16%,?,?,?,·
CS(=O)(=O)c1ccc(SCC(=O)NC2CCS(=O)(=O)C2)c([N+](=O)[O-])c1 (configuration not stated),17%,32µM*,1%,-9%,-28%
CC1CCN(CCCCOc2cccc(C(C)C)c2)CC1,-29%,40µM*,56µM*,?,-8%
O=C(Oc1ccc(=O)n(-c2ccccc2)n1)c1ccc(Cl)cc1,51%,·,-27%[11.4 µM],8%,89µM*
Cn1cnnc1SCC(=O)c1ccco1,57%,45µM*,-5%,-3%,-21%
O=C1CCCC2=C1C1(CCS(=O)(=O)C1)N=C(Nc1nc3ccccc3o1)N2 (configuration not stated),·,·,-16%,·,·
